Measurements from the supplement of paper PMC10338343.
± gives the standard deviation. In all, about 6,600 sequences were measured (“pre-steady-state target cleavage rate”: median about 0.07, highest 2% from about 0.72 on). The entries come from a sample that favours the highest values as a whole.

tested on: MIWI (PIWIL1) piRISC loaded with Kctd7 piRNA (30 nt); experiment: pre-steady-state target cleavage rate (min^-1); MIWI and MILI are mouse PIWI proteins and EfPiwi is from a freshwater sponge; tags in brackets are library labels; higher = faster piRNA-guided slicing of the target; conditions: guide: Kctd7 piRNA 5'p-UGUUAAUCUCUCAGAGAAGGUGACAGUGAU; auxiliary factor: 500 nM mouse GTSF1
How it was run: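 The pre-steady-state cleavage rate was derived from a burst-and-steady-state fit of Cleave-'n-Seq data. For these assays, 1 nM active affinity-purified piRISC loaded with a single synthetic guide was mixed with […] a transcribed, DNA-blocked target RNA library in HEPES–potassium acetate buffer at 33 °C, with or without 500 nM GTSF1 partner protein, for 0–8 or 0–960 min. Sequencing counts of uncleaved targets were normalised to depth and to weakly complementary targets, and k3 was capped at 0.0001 min^-1 after three trials were pooled.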
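Also: 1 nM active piRISC with 0.1 nM target library at 33 °C single turnover.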

Sequence	pre-steady-state target cleavage rate
AACACUGUCACCUUCUCUGAGAGAUUAUGA	0.101 ± 0.021
UAGUGACUCACGUUCUCUGAGAGUUUAACA	0.0255 ± 0.006
UACAGUGUCACCUUCUCUGAGAGAUUAACA	0.663 ± 0.034
UUCACUGUCACGCUUCUCUGAGAGAUUAACA	0.51 ± 0.02
UAGUCUGUCACCAUCUCUGAGAGAUUAAGA	0.0769 ± 0.013
UAGUGAGUCACCUUCUGUCAGAGAUUAACA	0.00937 ± 0.0041
UAGACUGUCACCUUCUCUGAGAGAUUAACG [g2:g27:cont:t1G]	0.674 ± 0.034
UUCACUGUCACCGUCUCUGAGAGAUUAACA	0.509 ± 0.022
UAGACUGUCAUCCUUCUCUGAGAGAUUAACA	0.262 ± 0.023
UUGACUGUCUCCUUCUCUGAGAGAUUAACA	0.746 ± 0.04
UAGACUUCACCUUCUCUGAGAGAUUAACA	0.576 ± 0.04
UAGUGUGUCACCUUCUCUGAAGAGAUUAACA	0.00762 ± 0.0051
UAGUGACAGUCCUUCUCUGAGAGAUAAUCA	0.00284 ± 0.0022
UAGUCAGUCACCUUCUCUGAGAGAUUAACA	0.722 ± 0.034
AUCACUGUACCUUCUCUGAGAGAUUAACA	0.769 ± 0.051
UAGUCUCUCACCUUCUCUGUGAGAUUAACA	0.2 ± 0.015
UAGUGACAGACCUUCUCUGAGAGAUAUACA	0.0324 ± 0.0083
UAGACUGUCACCUACUCUGAGAGAUUAACA	0.666 ± 0.049
AUCACUGAGACCUUCUCUGAGAGAUAUUGA	0.0157 ± 0.0047
AUCACUGUCACCUUGCUCUGAGAGAUUAACA	1.1 ± 0.18
UUCACUGUGACCUUCUCUGAGAGAUAAACA	0.214 ± 0.023
UCCACUGUCACCUUCUCUGAGAGAUUAACA	0.68 ± 0.028
UAGACUGUCACCUUCUCUGAGAGAUUAAUA	0.414 ± 0.035

Sequence	pre-steady-state target cleavage rate
UAGACUGUCACCGUCUCUGAGAGAUUAACA	0.769 ± 0.037
UACACUGUCACCUUCUGUGUGAGAUUAACA	0.0849 ± 0.012
UAGUCUGUCACCUUCUGUGAGAGAUAAACA	0.0539 ± 0.0081
UAGACUGUCACCUUCUCUGAGGAUUAACA	0.00433 ± 0.0033
AUCACUGUCACCUUCUCUGAGAGAUUAACC [g2:g30:cont:t1C]	0.387 ± 0.032
AUCACUGUCACCUUCACUGAGAGAUUUACA	0.511 ± 0.082
UAGUGACAGUGGUUUCUGAGAGAUUAACA	< 0.0001
UAGACUGUCAGCUUCUCUGAGAGAUUAAGA	0.0909 ± 0.017
AACACUGUCACCUUCUCUGAGAGAUUAAGA	0.189 ± 0.026
UAGACUGUCACAUUCUCUGAGAGAUUAACA	0.77 ± 0.051
UACACUGUCACCUUCUCUGAGAGAUAUUGA [g6:g28:cont:t1A]	0.0488 ± 0.017
UAGACUGUCAGCCUUCUCUGAGAGAUUAACA	0.231 ± 0.024
UAGUGACUCACCUUCUCUGACAGAUUAACA	0.393 ± 0.048
UUCAGUGUCAGCUUCUCUGAGAGAUUAACA	0.609 ± 0.032
UACAGUGUCACCUUCUCUGAGUGAUUAACA	0.0377 ± 0.0077
UAGUGACACACCUUCUCAGAGUGAUUAACA	0.00558 ± 0.0037
UAGACUGACACCUUCUCUGAGAGAUUAACA	0.62 ± 0.035
UAGUGACUCCACCUUCUCUGAGAGAUUAACA	0.415 ± 0.04
UACACUGUCACCUUCUCUGAGAGAUUAACU [g2:g28:cont:t1U]	0.494 ± 0.059
AUCACUGUCACCUUCACUGAGACAUUAACA	0.252 ± 0.024
UUCGCUGUCACCUUCUCUGAGAGAUUAACA	0.626 ± 0.04
UAGUGAGUCACCUUCACUGAGAGAUUUACA	0.203 ± 0.036
UUCACUGUCACCUUCUCUCUCAGAUUAACA	0.00363 ± 0.0035

Sequence	pre-steady-state target cleavage rate
UAGACUGUCAGCUUCUCUGAGAGAUUAACA	0.753 ± 0.05
UAGUGACUCACCAAGUCUGAGAGAUAUUGA	< 0.0001
UAGUGACACACGUUGUCUGAGAGAUUAACA	0.0596 ± 0.011
UAGUCUGUCACCUUGCUCUGAGAGAUUAACA	0.47 ± 0.081
UAGACUGUUCACCUUCUCUGAGAGAUUAACA	0.771 ± 0.043
AUCACUGUCACCUUCUCUGAGAGAGUUAACA	0.651 ± 0.088
UACAGUGUCACCUACUCUGAGAGAUUAACA	0.585 ± 0.038
UAGUGACUCACCUUCUCUGAUAGAUUAACA	0.778 ± 0.035
UAGACUGUGACCUUCUCUGAGAGAUUAUCA	0.246 ± 0.033
UAGUCUGUCACCUUCUCUGAGAGAUAUUCA	0.211 ± 0.045
AUCACCGUCACCUUCUCUGAGAGAUUAACA	0.67 ± 0.026
AUGACUGUCACCUUCUCUGAGAGAUUAAGA	0.205 ± 0.028
UAGUCAGUCACCAUCUCUGAGAGAUUAACA	0.706 ± 0.04
AUCACUCACACCUUCUCUGAGAGAUUAACA	0.587 ± 0.027
UAGAGAGUCACCUUCUCUGAGAGAUUAACA	0.797 ± 0.035
UAGUGACACACCAACUCUGAGAGAUUAACA	0.0222 ± 0.0043
UAGACUGUCACCUUCUCUCUCUCUAAUUGA [g13:g27:cont:t1A]	< 0.0001
UAGUGACUCACCUUCUCUGAGAGAUAUACA	0.143 ± 0.019
UAGUCUGUCACCUUCUCUGAGAGAUUAACA [g2:g26:cont:t1A]	0.631 ± 0.026
UAGACUGUCACCUUCUCUGAGAGAUUAAA	0.141 ± 0.018
AUGACUGUCAGCUUCUCUGAGAGAUUAACA	0.721 ± 0.046
AACACUGUCAGCUUCUCUGAGAGAUUAACA	0.753 ± 0.039
